The campaign covered roughly 340,000 compounds. About 2,100 (0.62%) were called active.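 The calls were made as follows: active = first-screen hits whose inhibition reached a set limit at any dose in the follow-up dose series; inconclusive = inhibition above the set first-screen limit but never retested; inactive = the rest.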 These entries were drawn from the full list. Potency and affinity values are given separately.

Chain of Rac GTPase-activating protein 1 (Homo sapiens) (Q9H0H5 whole entry, looked up): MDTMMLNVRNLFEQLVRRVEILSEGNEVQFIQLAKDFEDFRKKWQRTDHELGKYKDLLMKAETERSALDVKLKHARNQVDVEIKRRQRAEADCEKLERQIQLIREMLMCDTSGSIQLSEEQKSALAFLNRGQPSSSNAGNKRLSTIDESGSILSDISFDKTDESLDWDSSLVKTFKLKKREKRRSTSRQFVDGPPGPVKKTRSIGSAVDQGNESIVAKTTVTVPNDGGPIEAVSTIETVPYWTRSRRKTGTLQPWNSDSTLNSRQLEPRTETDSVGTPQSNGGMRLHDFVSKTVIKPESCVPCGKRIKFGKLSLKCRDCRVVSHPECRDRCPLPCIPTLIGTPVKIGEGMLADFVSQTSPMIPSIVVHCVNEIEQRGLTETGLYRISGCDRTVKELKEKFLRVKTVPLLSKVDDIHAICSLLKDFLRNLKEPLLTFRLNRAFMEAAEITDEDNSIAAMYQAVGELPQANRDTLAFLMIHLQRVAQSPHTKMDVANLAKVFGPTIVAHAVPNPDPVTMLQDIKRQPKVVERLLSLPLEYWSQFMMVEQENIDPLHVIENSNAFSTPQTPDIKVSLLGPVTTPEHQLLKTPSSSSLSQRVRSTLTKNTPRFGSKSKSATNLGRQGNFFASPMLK

The assay has as its target Rac GTPase-activating protein 1 (Homo sapiens) (UniProt Q9H0H5). In words: MgcRacGAP GTPase-activating activity inhibitors, confirmation, biochemical, ADP Hunter fluorescence, primary and confirmatory (AID 624330).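 Also: fluorescence reports GDP produced by GAP-driven GTP hydrolysis.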 As to conditions: MgcRacGAP-stimulated Rac1 GTP hydrolysis, at 30 µM, active compounds read high, GST-tagged Rac1 F28L mutant substrate.
For `COc1ccc(NC(=O)NNC(=O)C(C)Oc2ccc3ccccc3c2)cc1` (stereo not drawn), the inhibition is 3.58% (inactive).

With `S=C(NCCc1ccccc1)Nc1ccc(Nc2ccccc2)cc1`, the inhibition is 26.5% (inactive).

For `O=C(Nc1ccc(Nc2ccccc2)cc1)C(Cl)(Cl)Cl`, the inhibition is 12.3% (inactive).

Turning to `Cc1ccc(Nc2ccccc2)cc1`, the inhibition was 6.69% (inactive).

Take `O=C(Nc1ccc(Nc2ccccc2)cc1)c1c(F)c(F)c(F)c(F)c1F`: the inhibition was -3.02% (inactive).

As to `Cc1ccc(C)c(OCCC(=O)OCC(=O)Nc2cc(S(=O)(=O)N3CCCCC3)ccc2C)c1`, the inhibition was 0.95% (inactive).

In the case of `CC1CCN(C(=O)c2ccc(NS(=O)(=O)c3ccc4[nH]c(=O)[nH]c4c3)cc2)CC1`, the inhibition was 8.71% (inactive).

For the molecule `CN(CC(=O)O/N=C(\N)c1ccc([N+](=O)[O-])cc1)S(=O)(=O)c1ccccc1`, the inhibition is -3.85% (inactive).

`O=C(/C=C/C(Cl)(Cl)Cl)Nc1ccc(Cl)cc1`: the inhibition was 9.68% (inactive).

Consider `CC1=NN(c2ccccc2)C(=O)C1C=Nc1ccccc1O` (stereo not drawn), for which the inhibition was 14.8% (inactive).

`CC1=NN(c2ccccc2)C(=O)C1C(=O)c1ccccc1` (stereo not drawn): the inhibition is 12.2% (inactive).

For the molecule `O=C(NC1(C(F)(F)F)C(=O)Nc2c1c(=O)[nH]c(=O)n2Cc1ccccc1)c1ccco1` (stereo not drawn), the inhibition was 6.82% (inactive).

As for `c1ccc(-c2ccccc2OCCCN2CCOCC2)cc1`, the inhibition was 27.2% (inactive).

Turning to `c1ccc(-c2ccccc2OCCOCCN2CCCCC2)cc1`, the inhibition was 17.9% (inactive).

Take `CCOc1ccccc1OCCOCCN1CC(C)OC(C)C1` (stereo not drawn): the inhibition was 17.3% (inactive).

For the molecule `OCCN1CCN(CCOc2ccccc2-c2ccccc2)CC1`, the inhibition was -0.13% (inactive).

In the case of `CC1CN(CCOc2ccccc2-c2ccccc2)CC(C)O1` (stereo not drawn), the inhibition is 18% (inactive).

Turning to `OCCCN1CCN(CCCOc2ccccc2-c2ccccc2)CC1`, the inhibition is 5.09% (inactive).

On to `c1ccc(-c2ccccc2OCCOCCN2CCNCC2)cc1`, for which the inhibition was 31.8% (inactive).

For `CCN1CCN(CCOc2ccccc2-c2ccccc2)CC1`, the inhibition is 7.05% (inactive).

On to `Cc1ccc(C(=O)COC(=O)c2cnccn2)cc1`, for which the inhibition is -2.3% (inactive).

In the case of `O=C(C1CCCN(S(=O)(=O)c2ccc(Cl)cc2)C1)N(Cc1cccs1)C1CC1` (stereo not drawn), the inhibition was 6.33% (inactive).

For `CCn1c(SCC(=O)Nc2cc(C)on2)nnc1-c1ccc(OC)cc1`, the inhibition is -3.69% (inactive).

For the molecule `OC(CNCc1cccs1)c1ccccc1` (stereo not drawn), the inhibition was 8.64% (inactive).

For `COc1cccc(CN2CCN(S(=O)(=O)c3ccc(Cl)s3)CC2)c1`, the inhibition was -1.96% (inactive).

For `CCOc1ccc(/C=N/n2cc(-c3ccccc3)[nH]c2=S)cc1`, the inhibition was 7.02% (inactive).

Turning to `CCOC(=O)C1(C(=O)OCC)NC(=O)CC1CC(C)C` (stereo not drawn), the inhibition was 0.34% (inactive).

With `COc1ccc(NC(=S)NCCc2ccc(F)cc2)c(OC)c1`, the inhibition is 5.59% (inactive).

For `Clc1ccccc1OCCCCn1ccnc1`, the inhibition was -1.42% (inactive).

Turning to `Fc1ccccc1OCCCCN1CCCCC1`, the inhibition is 24.8% (inactive).

`Cc1ccccc1OCCCCCn1ccnc1`: the inhibition is 2.87% (inactive).

For `C/C=C/c1ccc(OCCCCN2CCC(C)CC2)c(OC)c1`, the inhibition was 17.4% (inactive).

Take `CC1CN(CN2C(=O)c3ccccc3C2=O)CC(C)O1` (stereo not drawn): the inhibition was -0.88% (inactive).

As for `C/C=C/c1ccc(OCCCCOc2ccc(OC)cc2)c(OC)c1`, the inhibition is 8.38% (inactive).

As for `Fc1ccccc1OCCCCCN1CCCC1`, the inhibition is 10.2% (inactive).

On to `CC1CN(C(=O)CCCN2C(=O)c3ccccc3C2=O)CC(C)O1` (stereo not drawn), for which the inhibition was -0.39% (inactive).

In the case of `CCn1c2ccccc2c2cc(NC(=O)COC(=O)c3cc(S(N)(=O)=O)c(Cl)cc3Cl)ccc21`, the inhibition was 11.3% (inactive).

Turning to `O=C(Nc1nnc(C2CC2)s1)C1Cc2ccccc2CN1C(=O)c1ccco1` (stereo not drawn), the inhibition was 6.66% (inactive).

Take `c1cn(CCCNc2ncnc3nc[nH]c23)cn1`: the inhibition was 8.22% (inactive).

As to `CCCNC(=O)CNC(=S)N(Cc1ccccc1F)C1CCCCC1`, the inhibition was 8.76% (inactive).

As to `CCCN(CC(=O)Nc1ccc(F)c(F)c1F)C(=O)Cn1c(=O)cnc2ccccc21`, the inhibition is 5.6% (inactive).

Regarding `O=C(OCC(=O)N1CCc2ccccc2C1)c1c(F)cccc1Cl`, the inhibition is 4.76% (inactive).

Take `O=C1CN(C(=O)COC(=O)c2ccc(N3CCCCCC3)c([N+](=O)[O-])c2)c2ccccc2N1`: the inhibition was 13.5% (inactive).

Turning to `COc1ccc(NC(=O)CN(C)C(=O)Cn2c(=O)oc3ccccc32)cc1`, the inhibition is 3.28% (inactive).

In the case of `CCOc1cc(/C=C2\CCCC(C(=O)C(F)(F)F)=C2O)ccc1O`, the inhibition was 25.9% (inactive).

In the case of `COc1cc(/C=C2/C(=O)CNC2=O)ccc1O`, the inhibition was 28.6% (inactive).

Regarding `COc1ccc(/C=C2\CC/C(=C\c3ccc(OC)c(OC)c3)C2=O)cc1OC`, the inhibition was 4.49% (inactive).

As to `COc1cc(/C=C2/CC/C(=C/c3ccc(O)c(OC)c3)C2=O)ccc1O`, the inhibition is 22% (inactive).

As for `CCN1C/C(=C/c2ccc(OC)c(O)c2)C(=O)/C(=C/c2ccc(OC)c(O)c2)C1`, the inhibition was 8.1% (inactive).

In the case of `CCOc1cc(/C=C2\CCn3c2nc2cc(Cl)ccc2c3=O)ccc1O`, the inhibition was 15.1% (inactive).

As for `CCOc1cc(/C=C2/C(=O)ON=C2C)ccc1O`, the inhibition is 21.6% (inactive).

As for `COc1ccc(/C=C2\CN(Cc3ccccc3)C/C(=C\c3ccc(OC)c(O)c3)C2=O)cc1O`, the inhibition is 7.6% (inactive).

With `O=C(CSc1nnc(NC(=O)c2ccccc2F)s1)NC1CC1`, the inhibition is 2.69% (inactive).

On to `NNC(=O)c1ncoc1-c1ccc(Cl)cc1`, for which the inhibition was 5.93% (inactive).

For the molecule `C=CCN1CC2CC3(COc4cc(C)cc(C)c4)C=CC2(O3)C1=O` (stereo not drawn), the inhibition was 14.1% (inactive).

On to `Cc1ccc(C(=O)OCC(=O)Nc2ccc(F)c(Cl)c2)o1`, for which the inhibition is 5.92% (inactive).

`COc1ccc(CNC(=O)C[C@H]2C[C@H](C(=O)N3CCOCC3)[C@@]3(C)c4[nH]c5cc(-c6ccco6)ccc5c4CCN3C2=O)cc1OC`: the inhibition is 15.1% (inactive).

Turning to `O=C(C=Cc1ccccn1)c1ccccc1`, the inhibition is 3.53% (inactive).

On to `CCO[C@@H]1OC(C(=O)N2CCOCC2)=C[C@H](c2ccc(Br)cc2)[C@H]1CCCO`, for which the inhibition was 9.4% (inactive).

As to `CC(C)CCNC(=O)C(c1ccncc1)N(C(=O)Cn1nnc(-c2ccc(F)cc2)n1)c1ccccc1F` (stereo not drawn), the inhibition was 2.28% (inactive).

Regarding `CSc1ccccc1NC(=O)CSc1n[nH]c(C)c1[N+](=O)[O-]`, the inhibition was 8.49% (inactive).

On to `Nc1nonc1-n1nnc(C(=O)N/N=C/c2ccc(OCc3ccccc3F)cc2)c1CN1CCCCC1`, for which the inhibition is -2.32% (inactive).

In the case of `CN1C(=O)/C(=C/c2ccc(O)c([N+](=O)[O-])c2)N(C)C1=S`, the inhibition was 12.6% (inactive).

In the case of `COc1cc(/C=C2/C(=O)N(C)C(=S)N2C)ccc1OCc1cccc(F)c1`, the inhibition was 8.12% (inactive).

Turning to `CCc1cc(=O)oc2c(C)c(OCC(=O)NCCCn3ccnc3)ccc12`, the inhibition is 5.6% (inactive).

Take `O=C(C[C@@H]1C[C@@H]2c3cc(NS(=O)(=O)c4ccc(F)cc4)ccc3O[C@@H]2[C@@H](CO)O1)NC1CCCCC1`: the inhibition is 7.42% (inactive).

As to `O=C(NCc1cccs1)c1nc2ncccn2n1`, the inhibition is 10.9% (inactive).

With `CSc1cccc(NC(=S)N(CCC(C)C)C2CCN(C(C)C)CC2)c1`, the inhibition is 1.15% (inactive).

Regarding `COc1ccccc1-c1ccc(Nc2ccc(C(=O)N3CCOCC3)cc2)nn1`, the inhibition was 2.87% (inactive).

For `CC(=O)c1ccc(Nc2ccc(-c3ccccc3C)nn2)cc1`, the inhibition is 2.32% (inactive).

Turning to `O=C(NCc1ccncc1)C(=O)N/N=C/c1cccnc1`, the inhibition is -4.63% (inactive).

As to `O=P(Cc1ccccc1O)(c1ccccc1)c1ccccc1`, the inhibition is 3.4% (inactive).

On to `Cc1ccc(O)c(CN(C)Cc2cc(C)ccc2O)c1`, for which the inhibition is -9.02% (inactive).

For `COc1ccc(S(=O)(=O)NC(C)C(=O)Nc2cccc(C(C)=O)c2)cc1` (stereo not drawn), the inhibition was 8.82% (inactive).

As to `CCN(CC)CCn1c2ccccc2c2nc3ccccc3nc21`, the inhibition is 11.3% (inactive).

`CCc1cc2c(=O)c(-c3nc4ccccc4n3C)c(C)oc2c(CN(CC)CC)c1O`: the inhibition was 8.27% (inactive).

As to `O=C(c1cccnc1)N1CCN(S(=O)(=O)c2ccc(S(=O)(=O)N3CCCC3)cc2)CC1`, the inhibition is 2.14% (inactive).

In the case of `CCc1ccc(N(CC(=O)Nc2ccc(OC)cc2OC)S(C)(=O)=O)cc1`, the inhibition was 6.83% (inactive).

Regarding `Cc1cc(N2C(=O)C3C4CCC(C4)C3C2=O)no1` (stereo not drawn), the inhibition was -3.98% (inactive).

Consider `O=C(CCCc1cccs1)N1CCN(S(=O)(=O)c2ccccc2Br)CC1`, for which the inhibition was 8.03% (inactive).

`CC(=O)NC(NC(=S)Nc1ccc(N=Nc2ccccc2)cc1)C(Cl)(Cl)Cl` (stereo not drawn): the inhibition is 7.33% (inactive).

As to `COc1cccc(N2CC(NC(=O)c3ccc4ccccc4c3)CC2=O)c1` (stereo not drawn), the inhibition is 6.5% (inactive).

On to `COC(=O)C1CC(=O)N(c2ccc(C)cc2)C1` (stereo not drawn), for which the inhibition is 1.9% (inactive).

Take `COC(=O)c1ccc(OC(=O)C2CC(=O)N(c3cccc(C)c3)C2)cc1` (stereo not drawn): the inhibition was -2.41% (inactive).

`COc1ccc(N2CC(C(=O)OCC(=O)c3ccc(C)cc3)CC2=O)cc1` (stereo not drawn): the inhibition is -1.09% (inactive).

Consider `O=C(COC(=O)c1ccccc1Cl)NCc1ccco1`, for which the inhibition is 6.58% (inactive).

`CC(C)=CCN1CCN(CCCn2cccn2)CC1CCO` (stereo not drawn): the inhibition was 0.56% (inactive).

With `CC(=O)Nc1ccc(S(=O)(=O)Nc2nccc(/C=C/c3ccc(Cl)cc3)n2)cc1`, the inhibition is -0.65% (inactive).

Consider `COCC1CCN(C(=O)c2cc(COc3ccc(OC)cc3Cl)on2)C1` (stereo not drawn), for which the inhibition is 10.9% (inactive).

As to `COC(=O)C1(Cc2ccc(O)cc2)OC(=O)C(O)=C1c1ccc(O)cc1` (stereo not drawn), the inhibition was 16.3% (inactive).

In the case of `CC(=O)Nc1ccc(S(=O)(=O)c2ccc(C)cc2)cc1`, the inhibition is 10.7% (inactive).

Turning to `Cc1ccc(S(=O)(=O)c2ccc(C)cc2)cc1`, the inhibition was 5.53% (inactive).

Turning to `COc1cc(C(=O)NCCC(=O)N2CCC3(CC2)NCCc2[nH]cnc23)cc(OC)c1OC`, the inhibition is 1.24% (inactive).

Turning to `CCC1CCCCN1C(=S)NC(=O)c1ccc(F)c(S(=O)(=O)N2CCOCC2)c1` (stereo not drawn), the inhibition was 0.38% (inactive).

For `Oc1ccc(/C(Cc2ccccn2)=N\Nc2ccccc2)c(O)c1`, the inhibition is 13.1% (inactive).

As to `O=C(Cc1cscn1)c1ccc(O)cc1O`, the inhibition is 0.47% (inactive).

For `Cc1nc(CC(=O)c2ccc(O)cc2O)cs1`, the inhibition was -0.73% (inactive).

Consider `Cc1nc(C/C(=N\Nc2ccccc2)c2ccc(O)cc2O)cs1`, for which the inhibition was 10.9% (inactive).

In general, inhibition refers to the drop in the measured response relative to a control, in per cent.

For the origin of these results see PubChem BioAssay AID624330 (Southern Research Specialized Biocontainment Screening …, 2012).
